Compounds with a hit are over-represented: about 14% of the library has one in this group of screens.
AID923 – qHTS Assay for Allosteric/Competitive Inhibitors of Caspase-1: Spectroscopic Profiling in AFC Spectral Region. compound fluorescence, AFC spectral region (405/520 nm). actives 1.1% (n = 75,000). Potency, µM (titrated, usually from 57.5 µM), inactives show top-dose fluorescence increase, usual class: activators; also: potency is read from the fitted curve at half-maximal effect; 0% is about no effect
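Baseline compound fluorescence (AFC region, 405 nm ex/520 nm em) taken from the intercept of kinetic reads with 50 nM caspase-1 and 5 uM Ac-WEHD-AFC; normalized to an on-plate AFC standard curve; compounds titrated up to 57 uM.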
4-MU autofl – compound fluoresces in the 4-MU spectral region | actives 11% (n = 59,000) | max dye-equivalent concentration, M | compound autofluorescence, 340/450 nm, 4-MU equivalents; hits give high values; in the data active = max dye-equivalent concentration above about 10 nM; inconclusive = mostly about 1.1 nM to 9.6 nM
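Intrinsic fluorescence at 340/450 nm (ex/em) was read after 15 min at room temperature in pH 8.0, 100 mM Tris. Each compound concentration expressed as 4-MU-equivalent concentration from a six-point 4-MU standard series on each plate.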
CRE-bla Fsk – alters forskolin-stimulated CRE reporter signaling in CHO cells; CHO CRE-bla reporter (cAMP response element driving beta-lactamase), forskolin EC10, beta-lactamase ratio; Potency, µM (series often up to 38.2 µM), inactives show at the top dose activity change, negative = inhibition, actives largely listed as activators; actives 2.5% (n = 71,000); AID 662; active = well fitted activation curve with a large enough effect in the signal ratio, with a control signal flat, not every such curve was filed as active; inconclusive = small, poorly fitted or top-dose-only effect, or effect the other way, or a change in a side signal; the % refers to the signal ratio; also: potency is read from the fitted curve at half-maximal effect; % of control where 0% means no effect
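CRE-bla CHO cells stimulated with EC10 NKH 477 (water-soluble forskolin) and compound titrations, 3 h at 37C; beta-lactamase read with CCF4 after 2 h at room temperature. Activity from 460/530 nm emission ratio, AC50 values for positive or negative modulation.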
HADH2 inhib – blocks human hydroxyacyl-CoA dehydrogenase type II; Q99714; recombinant HADH2, NADH fluorescence, beta-hydroxybutyryl-CoA; Potency, µM (top dose mostly 57.1 µM), without a hit: at the highest dose activity change, negative = inhibition, hits mostly inhibitors; actives 3.4% (n = 73,000); also: potency is read from the fitted curve at half-maximal effect; % is scaled to controls: 0 for no effect and ±100 for the full control effect; nearly all actives have a fitted effect of over 60% in size
Target sequence (Q99714 whole entry, looked up, one chain of several): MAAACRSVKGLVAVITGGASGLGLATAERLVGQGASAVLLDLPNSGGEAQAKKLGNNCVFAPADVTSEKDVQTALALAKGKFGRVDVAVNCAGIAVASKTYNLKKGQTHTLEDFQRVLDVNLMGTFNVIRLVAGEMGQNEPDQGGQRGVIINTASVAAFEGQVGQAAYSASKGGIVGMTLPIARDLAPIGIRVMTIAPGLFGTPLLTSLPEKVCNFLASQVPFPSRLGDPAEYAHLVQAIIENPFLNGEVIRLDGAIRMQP
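Buffer 100 mM Tris-HCl pH 9.0/0.01% Tween-20; HADH2 20 nM; NAD+ 1 mM; beta-hydroxybutyryl-CoA 90 uM (all final). 15 min cpd preincubation, RT.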
A350 fluor – compound fluoresces in the Alexa 350 spectral region; Compound autofluorescence, 340/450 nm, Alexa 350 dye-equivalents; hits give high values; max dye-equivalent concentration, M; actives 11% (n = 59,000); AID 590; in the data active = max dye-equivalent concentration above about 10 nM; inconclusive = mostly about 1.1 nM to 9.6 nM
HSD17B inhib – blocks hydroxysteroid 17-beta dehydrogenase activity | recombinant HSD17B10, NADH fluorescence kinetic | Potency, µM (series often up to 57.1 µM), inactives show at the top dose activity change, negative = inhibition, most hits filed as inhibitors | actives 7.6% (n = 75,000) | AID 893;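 also: the protocol describes HADH2 (HSD17B10) and not the HSD17B4 of the title; potency is read from the fitted curve at half-maximal effect; % is scaled to controls: 0 for no effect and ±100 for the full control effect; nearly all actives have a fitted effect of over 70% in size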
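Enzyme plus compound, 15 min room temperature; substrate mix added (NAD+ 1 mM, beta-hydroxybutyryl-CoA 90 uM final); plates read kinetically for NADH fluorescence. HADH2 was His-tagged, E. coli-derived, 20 nM.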
Starred values were filed as active, the others as inactive; [ ] = another dose, or the depositor's remark. Unless noted, calls follow the shape of the dose curve; as a rule, active = well fitted curve in the direction sought with a large enough effect; inconclusive = small, poorly fitted or top-dose-only effect, or another doubt; inactive = no such curve, though single readings can be large; an effect the other way counts as inactive or inconclusive.

For COc1cc2c(C(=O)NCc3ccccn3)cn(CC(C)C)c(=O)c2cc1OC the results were AID923 0%, CRE-bla Fsk 7.9µM*, HADH2 inhib 0% and HSD17B inhib -17%.
Screening CCOC(=O)Nc1nnc(-c2ccccc2OC)s1 returned AID923 0%, 4-MU autofl inconclusive, CRE-bla Fsk 27%, HADH2 inhib 10µM*, A350 fluor inconclusive and HSD17B inhib 13µM*.
Screening O=C(Oc1ccccc1)N1CCC[C@@]2(CCN(c3ccccc3)C2)C1 returned AID923 3%, 4-MU autofl inactive, CRE-bla Fsk -4%, HADH2 inhib -7%, A350 fluor inactive and HSD17B inhib -10%.
Screening Cc1ccc(-c2[nH]n3c(=O)c4c(nc3c2C)CCCC4)cc1 returned AID923 2%, 4-MU autofl inactive, CRE-bla Fsk 12%, HADH2 inhib inconclusive, A350 fluor inactive and HSD17B inhib 10µM*.
Screening COc1ccc(-c2oc3ncn4nc(COc5ccccc5)nc4c3c2-c2ccc(OC)cc2)cc1 returned 4-MU autofl 1.1e-07M* and A350 fluor 1.3e-07M*.
Screening Cc1noc(C)c1-c1cncnc1Nc1ccccc1 returned AID923 0%, 4-MU autofl inactive, CRE-bla Fsk -4%, HADH2 inhib inconclusive, A350 fluor inactive and HSD17B inhib -22%.
Screening N#C/C(C(N)=O)=c1/ccc2c(c1)N1C3=C(CCCC3)CC3CCCCC31N=2 (centres undefined) returned AID923 6%, 4-MU autofl 1.5e-08M*, CRE-bla Fsk 8%, HADH2 inhib -4%, A350 fluor 2.6e-08M* and HSD17B inhib -4%.
CCOC(=O)c1sc(NC(=O)c2cccs2)cc1C was read as AID923 17%, 4-MU autofl 4e-07M*, CRE-bla Fsk inconclusive, HADH2 inhib 32µM*, A350 fluor 4.3e-07M* and HSD17B inhib 32µM*.
Screening COc1ccc(/C=N/n2cnnc2SCc2ccccc2)cc1 returned AID923 -2%, CRE-bla Fsk inconclusive, HADH2 inhib 1% and HSD17B inhib 3%.
`OCCOCCN1CCN([C@@H](c2ccccc2)c2ccc(Cl)cc2)CC1` gave AID923 0%[25.7 µM], 4-MU autofl inactive, CRE-bla Fsk -4%[17.1 µM], HADH2 inhib 1%[25.6 µM], A350 fluor inactive and HSD17B inhib -1%[25.6 µM].
`COc1ccc(C)cc1N(CC(=O)NC1CCCC1)C(=O)CCC(=O)Nc1cc(C)on1` gave AID923 -1%, 4-MU autofl inactive, CRE-bla Fsk 6%, HADH2 inhib 3%, A350 fluor inactive and HSD17B inhib -4%.
Screening COc1ccc(NC(=O)COc2ccccc2)c(OC)c1 returned AID923 1%, 4-MU autofl inactive, CRE-bla Fsk -11%, HADH2 inhib 3%, A350 fluor inactive and HSD17B inhib 4%.
Screening O=C(N/N=C1/C[C@@H](O)[C@@H](O)[C@@H]2[C@@H]3C(=O)N(Cc4ccc5c(c4)OCO5)C(=O)[C@H]3CC[C@@H]12)OCc1ccccc1 returned AID923 0%[11.5 µM], HADH2 inhib 4%[11.4 µM] and HSD17B inhib 7%[11.4 µM].
`C=CCn1c(Cc2cccs2)nnc1SCC(=O)Nc1cc(OC)cc(OC)c1` gave AID923 -1%, 4-MU autofl inactive, CRE-bla Fsk -10%, HADH2 inhib -5%, A350 fluor inactive and HSD17B inhib 1%.
Cc1noc(C)c1C(=O)Nc1sc2c(c1C(N)=O)CCC2 was read as AID923 1%, 4-MU autofl 1.9e-07M*, CRE-bla Fsk inconclusive, HADH2 inhib inconclusive and A350 fluor 1.6e-07M*.
COc1ccccc1N1CCN(c2nc(-c3ccccc3)cc(C(F)(F)F)n2)CC1 was read as AID923 1%, 4-MU autofl inactive, CRE-bla Fsk -1%, HADH2 inhib -2%, A350 fluor inactive and HSD17B inhib 12%.
For CCOC(=O)c1oc2ccc(Br)cc2c1NC(=O)CN1CCN(C)CC1 the results were AID923 -1%, 4-MU autofl inactive, CRE-bla Fsk 0.02µM*, HADH2 inhib 10%, A350 fluor inconclusive and HSD17B inhib 7%.
`NS(=O)(=O)c1cc2c(cc1Cl)N[C@@H](C(Cl)Cl)NS2(=O)=O` gave AID923 2%[25.7 µM], 4-MU autofl inactive, CRE-bla Fsk 5%[17.1 µM], HADH2 inhib -6%[25.6 µM], A350 fluor inactive and HSD17B inhib 9%[25.6 µM].
For CC(=O)C(C)Oc1ccc2c3c(c(=O)oc2c1)CCCC3 (centres undefined) the results were AID923 -1%, CRE-bla Fsk inconclusive, HADH2 inhib inconclusive and HSD17B inhib 25µM*.
Screening COc1ccccc1-c1c(C)oc2c(CN3CCN(CCO)CC3)c(O)ccc2c1=O returned AID923 2%, 4-MU autofl 1.1e-06M*, CRE-bla Fsk -8%, HADH2 inhib 25µM*, A350 fluor 7.6e-07M* and HSD17B inhib 25µM*.
Screening Cn1nc(-c2ccc(Cl)cc2)c2cc(C(=O)NCCCN3CCOCC3)sc21 returned AID923 2%, CRE-bla Fsk 7.9µM*, HADH2 inhib inconclusive and HSD17B inhib 32µM*.
Screening CCOc1ccc(-c2cc(C(=O)N3CCN(C)CC3)c3ccccc3n2)cc1 returned AID923 0%, 4-MU autofl 3.9e-07M*, CRE-bla Fsk 8%, HADH2 inhib 29%, A350 fluor 5.1e-07M* and HSD17B inhib 13µM*.
`COc1cc(C(=O)Nc2cc(-c3nc4cc(C)ccc4o3)ccc2C)cc(OC)c1OC` gave AID923 0%, CRE-bla Fsk 17%, HADH2 inhib 19% and HSD17B inhib inconclusive.
`Brc1c(CSc2nc3ccccc3o2)nc2ncccn12` gave AID923 -1%, 4-MU autofl 2.6e-07M*, CRE-bla Fsk inconclusive, HADH2 inhib 25µM*, A350 fluor 2.4e-07M* and HSD17B inhib 25µM*.
Oc1ccccc1C(Sc1nc2ccccc2s1)Sc1nc2ccccc2s1 was read as AID923 -2%[11.5 µM], 4-MU autofl inactive, CRE-bla Fsk -10%[7.6 µM], HADH2 inhib 2.5µM*, A350 fluor inactive and HSD17B inhib inconclusive.
CCOC(=O)C1=CC(OC(CC)CC)C(NC(C)=O)C(N)C1 (centres undefined) was read as AID923 2% and HSD17B inhib -4%.
